From the supplement of paper PMC7156485 come the findings set out here.

Molecules are shown by their SMILES. ± gives the standard deviation of the averaged measurements.

Holding throughout (details): concentration: 10 µM; 24 h
Experiment [1] relates to HCC1569. The experiment can be described thus: cell number relative to DMSO (% of DMSO); higher = more cells (less growth inhibition / toxicity). The method in brief:
(§1)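 H1.0 nuclear intensity or cell number is expressed as percent of the plate control, with the median of replicates taken. HCC1569 and TDF cells were treated with compounds at 10 µM for 24 h at 37 °C, in triplicate, then fixed and immunostained for H1.0 with DAPI as a nuclear stain. HCC1569 values were smoothed to correct for positional effects.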

In experiment [2] the test system is TDF. The description is as above. The gist of the method: as §1
Experiment [3] has as its system TDF. The experiment can be described thus: H1.0 immunofluorescence intensity relative to DMSO (% of DMSO); higher = stronger H1.0 induction, active = 120 or more. The gist of the method:
as §1

Experiment [4] deals with HCC1569. The experiment can be described thus: H1.0 immunofluorescence intensity relative to DMSO (% of DMSO); higher = stronger H1.0 induction, active = 140 or more. The gist of the method:
as §1
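Wherever H1.0 immunofluorescence intensity relative to DMSO is given: TDF is a line of transformed human dermal fibroblasts of mesenchymal origin.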
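Wherever cell number relative to DMSO is given: TDF denotes transformed human dermal fibroblasts of mesenchymal origin.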

On to `CCN(CC)CC#CCOC(=O)C(O)(c1ccccc1)C1CCCCC1.Cl` (stereo not drawn) [Oxybutynin Chloride], for which the cell number in the experiment with HCC1569 [1] and with TDF [2] was 101 in each case. Moreover, the values for the H1.0 immunofluorescence intensity with TDF [3] and in the experiment on HCC1569 [4] were 94.5 (inactive) and 97.4 (inactive), respectively.

Consider `O=c1oc2cc(O)ccc2c2oc3cc(O)ccc3c12` [Coumestrol], for which the cell number in the experiment with HCC1569 [1] amounted to 99.9; in the experiment with TDF [2] it was 91.8. Also, the H1.0 immunofluorescence intensity in the experiment with TDF [3] was 97.6 (inactive); in the experiment on HCC1569 [4] it was 94.6 (inactive).

Take `O=C1NC(=O)C(c2cn(CCCO)c3ncccc23)=C1c1cnccn1` [GSK-3b Inhibitor XI]: the cell number in the experiment on HCC1569 [1] amounted to 106; in the experiment on TDF [2] it was 119. For the same compound, the values for the H1.0 immunofluorescence intensity in the experiment on TDF [3] and with HCC1569 [4] were 88.7 (inactive) and 116 (inactive), respectively.

For `Cc1[nH]c2ccccc2c1CCNC(=O)c1ccccc1F` [2-fluoro-N-[2-(2-methyl-1H-indol-3-yl)ethyl]benzamide], the figures for the cell number in the experiment with HCC1569 [1] and with TDF [2] were 100 and 106, respectively. Also, the H1.0 immunofluorescence intensity was 110 (inactive) in the experiment with TDF [3] and 93.6 (inactive) in the experiment on HCC1569 [4].

As to `NCC(O)(CS(=O)(=O)O)c1ccc(Cl)cc1` (stereo not drawn) [2-Hydroxysaclofen], the values for the cell number in the experiment on HCC1569 [1] and in the experiment on TDF [2] were 101 and 94.6, respectively. Moreover, the H1.0 immunofluorescence intensity is 97.7 (inactive) with TDF [3] and 93.4 (inactive) in the experiment on HCC1569 [4].

On to `OCC1OC(O)C(Cl)C(O)C1O` [2-Chloro-2-deoxy-D-glucose], for which the figures for the cell number in the experiment with HCC1569 [1] and in the experiment on TDF [2] were 104 and 101, respectively. Moreover, the figures for the H1.0 immunofluorescence intensity in the experiment with TDF [3] and in the experiment on HCC1569 [4] were 101 (inactive) and 92 (inactive), respectively.

Regarding `Cc1cn[nH]c1.Cl` [4-Methylpyrazole hydrochloride], the values for the cell number with HCC1569 [1] and in the experiment with TDF [2] were 108 and 102, respectively. Besides, the H1.0 immunofluorescence intensity is 98.5 (inactive) in the experiment with TDF [3] and 95.4 (inactive) in the experiment on HCC1569 [4].

Take `COc1ccc2[nH]cc(CCNC(C)=O)c2c1` [Melatonin]: the cell number in the experiment with HCC1569 [1] was 101 ± 3.5; with TDF [2], 99.5 ± 3. Besides, the H1.0 immunofluorescence intensity in the experiment with TDF [3] and in the experiment with HCC1569 [4] was 93.4 (inactive) throughout.

On to `O=C1OC(=CBr)CCC1c1cccc2ccccc12` (stereo not drawn) [Bromoenol lactone], for which the cell number is 97.3 with HCC1569 [1] and 100 with TDF [2]. The H1.0 immunofluorescence intensity in the experiment on TDF [3] is 94.5 (inactive); in the experiment on HCC1569 [4], 112 (inactive).

As for `CC(CCc1ccc(O)cc1)NCCc1ccc(O)c(O)c1.Cl` (stereo not drawn) [Dobutamine.HCl], the results for the cell number with HCC1569 [1] and in the experiment on TDF [2] were 104 and 111, respectively. For the same compound, the H1.0 immunofluorescence intensity was 83.4 (inactive) with TDF [3] and 105 (inactive) in the experiment on HCC1569 [4].

`O=C1NC(=O)C(=Cc2ccc3c(c2)OC(F)(F)O3)S1` [PI 3-KbInhibitor II]: the cell number was 100 in the experiment on HCC1569 [1] and 96.8 in the experiment with TDF [2]. For the same compound, the H1.0 immunofluorescence intensity was 103 (inactive) in the experiment on TDF [3] and 112 (inactive) in the experiment on HCC1569 [4].

Take `O=C1CCC(N2C(=O)c3ccccc3C2=O)C(=O)N1` (stereo not drawn) [Thalidomide]: the cell number is 101 with HCC1569 [1] and 102 with TDF [2]. Besides, the H1.0 immunofluorescence intensity with TDF [3] is 97.1 (inactive); with HCC1569 [4], 96.7 (inactive).

`COc1cc(-c2oc3cc(O)cc(O)c3c(=O)c2O)ccc1O` [Isorhamnetine]: the cell number in the experiment with HCC1569 [1] and in the experiment on TDF [2] was 97.1 in each case. Also, the H1.0 immunofluorescence intensity in the experiment on TDF [3] is 97.1 (inactive); in the experiment on HCC1569 [4] it was 116 (inactive).

On to `CCC(=C(CC)c1ccc(O)cc1)c1ccc(O)cc1` [Diethylstilbestrol], for which the cell number in the experiment with HCC1569 [1] worked out at 99.3; with TDF [2], 92.6. Besides, the H1.0 immunofluorescence intensity with TDF [3] is 99 (inactive); in the experiment on HCC1569 [4], 111 (inactive).

With `C#CC1(O)CCC2C3CCC4=Cc5oncc5CC4(C)C3CCC21C` (stereo not drawn) [Danazol], the cell number in the experiment on HCC1569 [1] was 97.02 ± 0.7; with TDF [2], 98.36 ± 0.75. In addition, the H1.0 immunofluorescence intensity is 95.4 (inactive) in the experiment on TDF [3] and 100 (inactive) with HCC1569 [4].

Turning to `CC1OC(OCC2OC(Oc3cc(O)c4c(c3)OC(c3ccc(O)cc3)CC4=O)C(O)C(O)C2O)C(O)C(O)C1O` (stereo not drawn) [Narirutin], the cell number in the experiment with HCC1569 [1] was found to be 101; with TDF [2] it was 103. For the same compound, the H1.0 immunofluorescence intensity in the experiment with TDF [3] was 94.7 (inactive); in the experiment with HCC1569 [4], 80.9 (inactive).

Regarding `COc1cc2c[n+](C)c3c4cc5c(cc4ccc3c2cc1OC)OCO5.[Cl-]`, the cell number in the experiment with HCC1569 [1] worked out at 85.3; in the experiment on TDF [2], 34.7. The H1.0 immunofluorescence intensity in the experiment on TDF [3] was 138 (active); in the experiment with HCC1569 [4], 106 (inactive).

As for `CCN(CC)CCNC(=O)c1cc(Cl)c(N)cc1OC` [Metoclopramide], the cell number with HCC1569 [1] was found to be 102; in the experiment on TDF [2], 105. Also, the H1.0 immunofluorescence intensity with TDF [3] is 97.1 (inactive); in the experiment on HCC1569 [4], 108 (inactive).

Regarding `CCC(C)C(CC)C(N)=O` (stereo not drawn) [2-ethyl-3-methylpentanamide], the cell number in the experiment on HCC1569 [1] turned out to be 103; in the experiment on TDF [2], 107. Further, the H1.0 immunofluorescence intensity in the experiment with TDF [3] is 92.3 (inactive); with HCC1569 [4] it was 96.6 (inactive).

As to `CC1=CC(=O)C(C(C)C)=CC1=O` [Thymoquinone], the cell number with HCC1569 [1] is 104 ± 1.4; with TDF [2], 102 ± 3.6. The results for the H1.0 immunofluorescence intensity with TDF [3] and with HCC1569 [4] were 93.5 (inactive) and 93.3 (inactive), respectively.

Turning to `CN(C)CCCn1cc(C2=C(c3c[nH]c4ccccc34)C(=O)NC2=O)c2ccccc21`, the cell number was found to be 86.2 in the experiment on HCC1569 [1] and 79.5 with TDF [2]. The H1.0 immunofluorescence intensity is 115 (inactive) in the experiment with TDF [3] and 139 (inactive) in the experiment with HCC1569 [4].

Regarding `c1ccc(-c2[nH]ncc2-c2ccnc3ccccc23)nc1` [TGF-b RI Kinase Inhibitor], the cell number stood at 102 with HCC1569 [1] and 103 with TDF [2]. The H1.0 immunofluorescence intensity with TDF [3] was 91 (inactive); in the experiment with HCC1569 [4] it was 110 (inactive).
